In the library only some 2.2% were active in any assay of this set; here they are far more common.
M4 PAM: human M4 muscarinic receptor positive allosteric modulators, primary screen, CHO-K1 cells, Fluo-8 calcium fluorescence. CHO-K1 hM4/Gqi5, ACh EC20; 0% = ACh EC20, 100% = maximal ACh. activation, % at 3 µM. 0.4% of 360,000 active;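 active = activation above its plate's cutoff, the mean activation of sample wells plus 3 SD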
Target sequence (P08173 whole entry, looked up): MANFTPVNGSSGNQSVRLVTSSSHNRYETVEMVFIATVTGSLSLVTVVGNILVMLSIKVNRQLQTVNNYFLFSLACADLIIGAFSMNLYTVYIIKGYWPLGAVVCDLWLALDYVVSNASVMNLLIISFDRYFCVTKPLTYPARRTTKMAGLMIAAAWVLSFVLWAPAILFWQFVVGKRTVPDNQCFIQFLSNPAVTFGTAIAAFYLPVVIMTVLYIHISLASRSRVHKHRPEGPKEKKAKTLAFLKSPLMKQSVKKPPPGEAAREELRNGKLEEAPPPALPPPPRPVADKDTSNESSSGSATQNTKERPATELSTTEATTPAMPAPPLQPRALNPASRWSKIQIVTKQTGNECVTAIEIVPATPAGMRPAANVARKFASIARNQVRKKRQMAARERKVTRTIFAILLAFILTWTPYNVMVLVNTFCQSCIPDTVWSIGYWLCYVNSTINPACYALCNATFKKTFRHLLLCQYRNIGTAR
CHRM4 antagonist: human M4 muscarinic receptor antagonists, primary screen, CHO cells, Fluo-8 calcium fluorescence | Muscarinic acetylcholine receptor M4 (Homo sapiens), P08173 | CHO-hM4 cells, ACh EC80 | inhibition, % at 3 µM | 0.73% of 360,000 active;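 active = inhibition above its plate's cutoff, the mean inhibition of sample wells plus 3 SD, cut at about 27% in these data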;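 also: 0% = acetylcholine EC80 with DMSO and 100% = DMSO without agonist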
CHRM1 PAM: human M1 muscarinic receptor positive allosteric modulators, primary screen, CHO-K1 cells, Fluo-8 calcium fluorescence, 1536-well; AID 588819, 2011; activation, % at 3 µM; Muscarinic acetylcholine receptor M1 (Homo sapiens), P11229; 0.088% of 360,000 active; CHO-K1 hM1, ACh EC20; 0% = ACh EC20, 100% = maximal ACh; in the data active = activation above about 19%, passing the limit was not always enough
CHRM1 antagonist: human M1 muscarinic receptor antagonists, primary screen, CHO-K1 cells, Fluo-8 calcium fluorescence, 1536-well | inhibition, % at 3 µM | CHO-K1 hM1, ACh EC80 antagonist | 1.3% of 360,000 active;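 active = percent inhibition above its own plate's cutoff, namely the mean of that plate's compound wells plus 3 SD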;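 also: peak over basal fluorescence ratio during 140 s after agonist addition; 0% = ACh EC80 plus DMSO and 100% = DMSO alone without agonist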
CHRM1 agonist: human M1 muscarinic receptor agonists, primary screen, Fluo-8 calcium fluorescence, CHO-K1 cells, HTS | Muscarinic acetylcholine receptor M1 (Homo sapiens), P11229 | CHO-K1 hM1, agonist mode; 0% DMSO, 100% acetylcholine EC100 | activation, % at 3 µM | 0.33% of 360,000 active | AID 588814, 2011;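 active = activation above the run's mean compound activation plus 3 SD, cut at about 16% in these data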;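 also: peak over basal fluorescence ratio within a 140 s kinetic read after compound addition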
M4 ag: human M4 muscarinic receptor agonists, primary screen, CHO-K1 cells, Fluo-8 calcium fluorescence; AID 624127, 2012; CHO-K1 hM4/Gqi5; vehicle 0%, full acetylcholine response 100%; activation, % at 3 µM; Muscarinic acetylcholine receptor M4 (Homo sapiens), P08173; 0.14% of 360,000 active;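 active = activation above the run mean over all test wells plus 3 SD, cut at about 32% in these data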;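 also: peak over basal fluorescence ratio per well then scaled between controls; 0% = DMSO wells and 100% = acetylcholine at EC100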
An asterisk follows results filed as active.

SMILES	M4 PAM	CHRM4 antagonist	CHRM1 PAM	CHRM1 antagonist	CHRM1 agonist	M4 ag
CCOC(=O)/C(C#N)=C1\C=CN(C)C(C)=N1	7.7	-1.9	13.2	-14.4	-0.8	0.4
CCOc1cc(/C=C2\SC(=S)N(Nc3ccccc3)C2=O)ccc1O	-16.9	25.4	3.6	2.0	29.1*	21.5
CN(CC1CCCN(CCc2cccc(C(F)(F)F)c2)C1)C(=O)c1cc2ccccc2o1 (stereo not given)	-21.2	-6.1	-39.9	52.0*	-13.3	9.8
Cc1ccc2[nH]c3c(N4CCc5ccccc5C4)ncnc3c2c1	-13.8	20.6	-14.5	30.0*	4.5	10.6
CCc1ccc2[nH]c(O)c(N=Nc3nc(-c4ccccc4)cs3)c2c1	2.8	3.2	-2.7	6.6	19.7*	0.8
CC(=O)Nc1ccc(NC(=O)CCc2ccc(C)o2)cc1	3.1	-5.2	7.8	-2.6	-2.1	1.6
CC1CCN(CC(=O)N2CC(=O)Nc3ccccc32)CC1	-5.3	2.9	2.8	-4.2	-6.4	-0.1
O=C(CSc1nc2ccccc2s1)N1c2ccccc2Sc2ccc(C(F)(F)F)cc21	-0.2	-9.0	-0.4	1.4	-2.8	0.2
Cc1cc(NC(=O)CSc2nc3c(C)cccc3cc2C#N)no1	4.7	-1.8	19.6	-15.6	1.6	1.7
CC(C)Cc1ccc(C(C)C(=O)Nc2nccs2)cc1 (stereo not given)	-6.2	29.7*	0.5	-1.0	23.6*	34.3*
CC[N+](CC)(CC#Cc1ccccc1)CC(=O)c1ccc(Cl)cc1	-7.7	1.5	-24.7	35.5*	-12.3	1.1
COc1ccc(S(=O)(=O)c2nnn(-c3cccc(Cl)c3)c2N)cc1	-3.8	0.1	-4.3	1.9	11.3	8.8
COc1ccc(-c2csc3ncn(-c4ccccc4OC)c(=O)c23)cc1OC	30.0*	-24.7	1.1	1.3	-2.9	6.1
CC(C)CN(C(=O)c1cccc(S(=O)(=O)N2CCN(Cc3ccccc3)CC2)c1)C1CCS(=O)(=O)C1 (stereo not given)	15.0	-7.9	24.7*	-32.0	-1.4	0.4
CCOC(=O)C1CCN(Cc2ccc(F)cc2)CC1	2.3	-9.3	-2.1	7.0	-5.1	0.2
COc1cc(/C=N/NC(=O)C[n+]2ccccc2)cc(OC)c1OC(C)=O	-8.2	7.0	1.6	-11.6	-2.9	0.7
Cc1cc(C)nc(NC(=O)CSc2nc3ccccc3s2)n1	3.7	-2.4	4.9	-4.9	-5.8	-0.3
COC(C[C@@H](O)[C@H](C)[C@@H](O)COCc1ccccc1)OC	-10.9	36.5*	-32.1	50.9*	-9.0	2.9
COC(=O)[C@@]1(Cc2ccccc2)[C@H]2C(=O)N(C)C(=O)[C@H]2[C@H]2CN=C(SCC(=O)c3ccccc3)N21	-2.3	7.7	-32.5	101.6*	-11.0	1.3
Oc1ccccc1CNc1ccc(Br)cn1	-16.9	32.5*	-7.9	14.4	-0.9	1.4
C/C(=N\NC(=O)c1ccc(CN2CCOCC2)cc1)c1ccc([N+](=O)[O-])cc1	-5.8	-0.4	-0.2	2.4	-6.1	1.9
CCOC(=O)N1CCN(C(=O)COC(=O)COc2c(C)cc(C)cc2C)CC1	23.7*	-14.7	19.1	-15.9	2.1	1.1
CCN(C(=O)CN1C(=O)NC(c2ccccc2)(c2ccccc2)C1=O)c1ccccc1	8.3	2.9	5.1	-12.0	-0.5	8.9
Cc1cc2c(c(=O)n1CCc1ccccc1)C(C(C)C)C(C#N)=C(N)O2 (stereo not given)	-5.7	7.9	2.1	-0.4	-2.9	1.5
CN(c1ccccc1)S(=O)(=O)c1ccc(C(=O)Nc2cccc(S(=O)(=O)N3CCOCC3)c2)cc1	-11.9	14.1	-15.8	21.8	-4.4	14.0
CCOC(=O)N1CCN(CC(=O)N2c3ccccc3CCc3ccccc32)CC1	-14.7	12.1	-4.5	15.1	1.7	0.1
CCOC(=O)c1c(-c2ccc(C)o2)csc1NC(=O)CN1CCOCC1	1.5	-1.0	4.0	-19.1	-6.0	2.2
